# Where a name gives a salt, the structure may show the parent alone. ± gives the standard deviation of the averaged measurements.
# Legend:
# Assay in all cases: growth (OD600 after 10 h); higher = more growth (less inhibition)
# [1] = test system: E. coli TESEC Alr+ wild-type control; settings: compound 0.1 mM; raw OD600 reference: median of DMSO wells 0.241, cell-free background 0.041
# Description: (§1)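 TESEC Mtb Alr E. coli, or the Alr+ wild-type control, in 384-well plates with Prestwick library compounds at 0.1 mM and 1% DMSO, across arabinose induction levels of 1E3 to 1E7 nM. Growth is read as OD600 after 10 h at 37 °C in triplicate biological replicates.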
# [2] = test system: E. coli TESEC Mtb Asd; settings: compound 0.1 mM
# Description: (§2)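 TESEC E. coli strains in which the native enzyme is deleted and replaced by arabinose-inducible Mtb Asd, DapB, CysH or TrpD, each grown in its selective medium. Strains were screened against the Prestwick library at 0.1 mM and 1% DMSO in 384-well format at low and high arabinose induction. Growth is read as OD600 after 10 h in triplicate.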
# [3] = test system: E. coli TESEC Mtb DapB; settings: compound 0.1 mM
# Description: as §2
# [4] = test system: E. coli TESEC Alr+ wild-type control; settings: compound 0.1 mM; raw OD600 reference: median of DMSO wells 0.49, cell-free background 0.052
# Description: (§3)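 TESEC Mtb Alr E. coli (ΔaraC ΔtolC ΔentC Δalr ΔdadX, arabinose-inducible Mtb Alr) or the Alr+ wild-type control strain, grown in defined M9-fructose medium without D-alanine in 96-well plates with Prestwick library compounds at 0.1 mM and 1% DMSO. Low Alr induction is 0.1 µM arabinose and high induction is 10 mM arabinose.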
# [5] = test system: E. coli TESEC Mtb Alr; settings: compound 0.1 mM
# Description: as §3
# [6] = test system: E. coli TESEC Mtb Alr; settings: compound 0.1 mM; remark: listed apart in the source
# Description: as §1
# [7] = arabinose induction (level): High, raw OD600 reference: median of DMSO wells 0.331, cell-free background 0.041
# [8] = arabinose induction (level): Low, raw OD600 reference: median of DMSO wells 0.417, cell-free background 0.041
# [9] = arabinose induction (level): High, raw OD600 reference: median of DMSO wells […], cell-free background 0.041
# [10] = arabinose induction (level): Low, raw OD600 reference: median of DMSO wells 0.227, cell-free background 0.041
# [11] = arabinose 100 nM, raw OD600 reference: median of DMSO wells 0.413, cell-free background 0.052
# [12] = arabinose 10000000 nM, raw OD600 reference: median of DMSO wells […], cell-free background 0.052
# [13] = arabinose 1000 nM, raw OD600 reference: median of DMSO wells 0.294, cell-free background 0.041
# [14] = arabinose 10000 nM, raw OD600 reference: median of DMSO wells 0.264, cell-free background 0.041
# [15] = arabinose 100000 nM, raw OD600 reference: median of DMSO wells 0.201, cell-free background 0.041
# [16] = arabinose 1000000 nM, raw OD600 reference: median of DMSO wells 0.193, cell-free background 0.041
# [17] = arabinose 10000000 nM, raw OD600 reference: median of DMSO wells 0.146, cell-free background 0.041
SMILES,growth [1],"growth [2, 7]","growth [2, 8]","growth [3, 9]","growth [3, 10]",growth [4],"growth [5, 11]","growth [5, 12]","growth [6, 13]","growth [6, 14]","growth [6, 15]","growth [6, 16]","growth [6, 17]"
CCN(CC)CCOC(=O)C1(C2CCCCC2)CCCCC1 [Dicyclomine hydrochloride],0.137 ± 0.0054,0.137 ± 0.014,0.21 ± 0.049,0.144 ± 0.0069,0.183 ± 0.041,0.46 ± 0.008,0.393 ± 0.017,0.11 ± 0.003,–,–,–,–,–
CCC(Cc1c(I)cc(I)c(N)c1I)C(=O)O (stereo not given) [Iopanoic acid],0.0835 ± 0.0044,0.114 ± 0.0023,0.0943 ± 0.0055,0.148 ± 0.005,0.177 ± 0.005,0.263 ± 0.0034,0.339 ± 0.018,0.0809 ± 0.0061,–,–,–,–,–
CN(C)C/C=C(/c1ccc(Br)cc1)c1cccnc1 [Zimelidine dihydrochloride monohydrate],0.2066 ± 0.0016,0.237 ± 0.037,0.413 ± 0.022,–,–,–,0.397 ± 0.01,0.303 ± 0.028,0.261 ± 0.0081,0.255 ± 0.028,0.192 ± 0.028,0.153 ± 0.0035,0.134 ± 0.0035
CC(C)(C)C(=O)OCOC(=O)[C@@H]1N2C(=O)[C@@H](NC(=O)[C@H](N)c3ccccc3)[C@H]2SC1(C)C [Pivampicillin],0.26 ± 0.0055,0.376 ± 0.075,0.396 ± 0.018,0.216 ± 0.058,0.24 ± 0.024,0.555 ± 0.11,0.4 ± 0.012,0.379 ± 0.028,–,–,–,–,–
O=C(OCCOCCO)c1ccccc1Nc1cccc(C(F)(F)F)c1 [Etofenamate],0.0458 ± 0.00036,0.0525 ± 0.0012,0.0509 ± 0.0012,–,–,–,0.185 ± 0.19,0.0516 ± 0.0022,0.0491 ± 0.0032,0.0483 ± 0.00084,0.049 ± 0.0019,0.0472 ± 0.002,0.0499 ± 0.0013
CCCCCNC(=N)N/N=C/c1c[nH]c2ccc(OC)cc12 [Tegaserod maleate],0.0464 ± 0.0039,0.0504 ± 0.0014,0.0483 ± 0.0011,–,–,–,0.0508 ± 0.00065,0.0554 ± 0.00072,0.047 ± 0.0021,0.0443 ± 0.00086,0.0455 ± 0.0016,0.0451 ± 0.0011,0.0474 ± 0.0038
CCCCC(C)(O)C/C=C/[C@H]1[C@H](O)CC(=O)[C@@H]1CCCCCCC(=O)OC (mixture of isomers) [Misoprostol],0.323 ± 0.014,0.35 ± 0.071,0.44 ± 0.022,–,–,–,0.432 ± 0.0064,0.378 ± 0.013,0.3803 ± 0.0025,0.278 ± 0.0043,0.474 ± 0.013,0.193 ± 0.009,0.22 ± 0.013
COc1c(O[C@@H]2O[C@H](CO)[C@@H](O)[C@H](O)[C@H]2O)cc2c(c1OC)-c1ccc(SC)c(=O)cc1[C@@H](NC(C)=O)CC2 [Thiocolchicoside],0.254 ± 0.01,0.271 ± 0.091,0.291 ± 0.082,0.206 ± 0.024,0.236 ± 0.015,0.51 ± 0.076,0.414 ± 0.011,0.35 ± 0.023,–,–,–,–,–
C#CCN(C)CCCOc1ccc(Cl)cc1Cl [Clorgyline hydrochloride],0.14 ± 0.0066,0.25 ± 0.093,0.21 ± 0.04,0.158 ± 0.013,0.208 ± 0.016,0.458 ± 0.027,0.392 ± 0.0072,0.222 ± 0.016,–,–,–,–,–

# From the supplement of paper PMC9262897, “Low-cost anti-mycobacterial drug discovery using engineered E. coli” (Nature Communications, 2022)
